Screening results: PubChem, Broad Institute
Yp Topo-I inh – inhibitors of Yersinia pestis topoisomerase I | 0.064% of 360,000 active | Y. pestis Topo-I cleavage product accumulation, plate reader | activity, % at 10 µM; in the data active means activity above about 50%, passing the limit was not always enough
TcdB inh – inhibitors of Clostridioides difficile toxin B glycohydrolase; TcdB glycohydrolase enzymatic assay, plate reader; 0.24% of 350,000 active; AID 652162; inhibition, % at 9.99 µM; P18177; in the data active means inhibition above about 10%
Mtb BioA inh – blocks M. tuberculosis BioA enzyme activity; inhibition, % at 9.99 µM; AID 602481; purified M. tuberculosis BioA enzyme, plate reader; 0.096% of 360,000 active; in the data active means inhibition above about 40%
* = called active by the depositor; . = no result shown. A selection: hits, their analogues and other compounds. The true share with any hit is near 0.32%.

SMILES | Yp Topo-I inh | TcdB inh | Mtb BioA inh
C[C@@H](CSc1ccc(Br)cc1)CN1CC[C@H](NC(=O)OCc2ccccc2)CCC1=O | 19 | 0 | -2
CN1c2ccc(Br)cc2[C@H]2[C@H](CCN2C(=O)Nc2cc(F)ccc2F)[C@H]1CO | . | 0 | 0
Cc1occc1C(=O)N1CCN(c2ccc(Cl)cc2)CC1 | 10 | 1 | 1
CN(C)CCNc1cccc2sc3ccc(O)cc3c(=O)c12 | . | 39* | .
COc1c2ccc(C(=O)NCCCCc3ccccc3)cc2nn1C | 4 | 14* | -1
CN(C)Cc1cn(CC[C@H]2CC[C@@H](NC(=O)Nc3ccccc3F)[C@@H](CO)O2)nn1 | . | -1 | -1
C[C@H]1CN([C@@H](C)CO)C(=O)c2cc(NS(=O)(=O)c3cccs3)ccc2O[C@@H]1CN(C)Cc1ccc(C(=O)O)cc1 | . | -1 | 2
COCC#Cc1ccc2c(c1)O[C@H](CN(C)C(=O)CC1CC1)[C@@H](C)CN([C@H](C)CO)S2(=O)=O | . | 12* | -1
COc1ccc(CN(C)C[C@@H]2OCCCC[C@@H](C)Oc3ccc(NC(=O)Nc4ccc(C(F)(F)F)cc4)cc3C(=O)N([C@@H](C)CO)C[C@@H]2C)cc1 | . | -1 | -3
N#C/C(=C\c1cccc(O)c1)C(=O)N1CCCCC1 | -3 | 0 | 3
C=CCn1c(SCC(=O)NCc2ccc3c(c2)OCO3)nc2scc(-c3ccccc3)c2c1=O | 2 | . | 0
C[C@H]1CCCCO[C@H](CN(C)S(=O)(=O)c2cn(C)cn2)[C@@H](C)CN([C@@H](C)CO)C(=O)c2cc(NS(=O)(=O)c3ccc(Cl)cc3)ccc2O1 | . | -4 | -2
O=C(Nc1ccc(N2CCCC2)c(Cl)c1)c1cccnc1 | -9 | . | 16
Cc1cc(/C=C(\C#N)C(=O)Nc2ccccc2)c(C)n1-c1ccc2c(c1)OCO2 | 8 | 1 | 16
COc1cccc(CNC(=O)C[C@@H]2CC[C@H](NC(C)=O)[C@H](CO)O2)c1 | . | -1 | -2
CCc1ccc(N=C2NC(=O)/C(=C/c3cc(Br)c(OCC(=O)O)c(OC)c3)S2)cc1 | -5 | 0 | 1
COc1ccc(SC[C@H](C)CN2CC[C@H](NC(=O)OCc3ccccc3)CCC2=O)cc1 | 17 | 10* | -1
C[C@@H]1CN([C@H](C)CO)C(=O)c2cc(NS(=O)(=O)c3cn(C)cn3)ccc2O[C@H]1CN(C)S(C)(=O)=O | . | 0 | -3
Cc1ccc(C(=O)NC(=S)NNC(=O)CC#N)cc1 | -2 | 12* | .
CCC(=O)N[C@@H]1CC[C@H](CC(=O)NCC2CC2)O[C@H]1CO | . | -1 | .
CC(=O)Nc1ccc(NC2=CC(=O)CC(C)(C)C2)cc1 | 4 | . | -1
COc1ccc(C2CC(=O)c3cnc(NC(=O)c4ccco4)nc3C2)cc1 (stereo not drawn) | 2 | 0 | 3
Nc1cc(=O)[nH]c(SCC(=O)N2N=C(c3ccc4ccccc4c3)CC2c2ccccc2)n1 (stereo not drawn) | 53* | -6 | -1
Cc1ccc(-c2nc3cnccn3c2Nc2ccc3c(c2)OCO3)cc1 | -5 | 1 | 8
C/C=C/c1cnc2c(c1)C(=O)N([C@@H](C)CO)C[C@H](C)[C@@H](CN(C)C(=O)Nc1ccc(F)cc1)O2 | . | -1 | 0
SMILES | Yp Topo-I inh | TcdB inh | Mtb BioA inh
O=C(CNC(=O)c1ccccc1Br)N/N=C/c1ccc(O)cc1 | 2 | 13* | .
Cc1ccn2c(Cc3ccccc3)c(-c3ccc(F)cc3)nc2c1 | 43 | 10* | -1
CCNC(=O)C[C@H]1CC[C@@H]2[C@H](COc3ccc(NC(=O)c4cccc(OC)c4)cc3C(=O)N2C)O1 | . | 5 | -2
NNC(=O)CCc1nc2ccc(O)cc2[nH]1 | 1 | 14* | 1
C[C@@H]1CN([C@@H](C)CO)C(=O)c2cc(NC(=O)c3ccccc3)ccc2O[C@@H](C)CCCCO[C@H]1CN(C)C(=O)Cc1ccccc1 | . | -1 | -2
CCCN1[C@H](C(=O)NCC2CC2)[C@@H](CO)[C@@H]2Cn3c(ccc(-c4ccccc4)c3=O)[C@@H]21 | . | 1 | 5
C[C@@H]1CN([C@H](C)CO)C(=O)Cc2cc(NS(C)(=O)=O)ccc2O[C@@H]1CN(C)C(=O)Nc1ccc(C(F)(F)F)cc1 | . | -1 | 1
CCOc1ccc(S(=O)(=O)N2CCOCC2)cc1NC(=O)C1=COCCO1 | -3 | -1 | 0
O=C(N[C@@H]1CC[C@H](CC(=O)N2CCc3ccccc3C2)O[C@@H]1CO)C1CCOCC1 | . | -1 | 1
O=C(C[C@@H]1C[C@H]2c3cc(NC(=O)c4ccc5c(c4)OCO5)ccc3O[C@H]2[C@H](CO)O1)NCc1cc(F)ccc1F | . | -1 | 3
CCN(Cc1ccccc1)C(=O)c1oc2ccc(C)cc2c1C | 53* | 1 | 0
Cc1nn(C)c(C(=O)N/N=C/c2ccncc2)c1Cl | -3 | 2 | 7
COc1ccc(S(=O)(=O)Nc2ccc3c(c2)C(=O)N([C@@H](C)CO)C[C@H](C)[C@H](CN(C)C(=O)NC2CCCCC2)OCCCC[C@H](C)O3)cc1 | . | 0 | -1
Cc1cc(=O)oc2c(N)c(O)ccc12 | 3 | 12* | 0
Cc1ccc(S(=O)(=O)N2CCC(C(=O)OCc3ccccc3)CC2)cc1C | 35 | 2 | -1
CCNC(=O)C[C@@H]1CC[C@@H]2[C@H](COc3ccc(NC(=O)c4cscn4)cc3C(=O)N2C)O1 | . | -1 | 2
CC(=O)Nc1cccc2cc(O)ccc12 | -8 | 22* | -3
Nc1ncnc2[nH]c(=S)[nH]c12 | 5 | 15* | 1
O=C(C[C@@H]1C[C@H]2c3cc(NC(=O)Nc4ccccc4)ccc3O[C@H]2[C@H](CO)O1)NCc1ccccc1 | . | 12* | 0
ONC(=Nc1ccccc1Cl)c1ccccc1Cl | 1 | 17* | 2
COc1ccc(C(=O)Nc2cc(Cl)ccc2C(=O)O)cc1 | -4 | 29* | .
COc1ccc(S(=O)(=O)N(C)C[C@@H]2OCCCC[C@H](C)Oc3ccc(NC(=O)Nc4ccc(C(F)(F)F)cc4)cc3C(=O)N([C@H](C)CO)C[C@@H]2C)cc1 | . | 0 | -1
CCN1CCN(CC(=O)c2c(C)n(Cc3ccccc3)c3ccc(OC)cc23)CC1 | 2 | . | 26
CS(=O)(=O)Nc1cccc(C2=NN(C(=O)c3ccccc3)C(c3cccs3)C2)c1 (stereo not drawn) | 4 | 13* | 5
O=C(Nc1ccc(F)cc1)N[C@@H]1CC[C@@H](CCNC(=O)c2ccccc2F)O[C@H]1CO | . | -1 | .
SMILES | Yp Topo-I inh | TcdB inh | Mtb BioA inh
CNC(=O)C[C@H]1CC[C@@H]2[C@H](COc3ccc(NS(=O)(=O)c4ccccc4C)cc3C(=O)N2C)O1 | . | 12* | -2
O=C(Cc1ccncc1)N1CC[C@@H]2[C@H](CO)Nc3ccc(Br)cc3[C@@H]21 | . | . | 16
C[C@@H]1CN([C@@H](C)CO)C(=O)c2cc(NC(=O)Nc3ccc(F)cc3)ccc2O[C@H]1CN(C)C | . | -2 | -1
CCOC(=O)Nc1nnc(/C=C/c2ccc(OC)cc2)s1 | 15 | . | .
CC=Cc1ccc2n(c1=O)C[C@@H]1[C@@H](CO)[C@H](C(=O)N3CCOCC3)[C@H]2N1CC1CC1 (mixture of isomers) | . | 1 | 1
Cc1n[nH]c(C)c1N1C(=O)c2cccc3cc(Br)cc(c23)C1=O | 8 | . | 58*
CCN(CC)c1ccc2nc3c4ccccc4c(=O)cc-3oc2c1 | . | 1 | .
C[C@H]1CN([C@@H](C)CO)C(=O)c2cc(NC(=O)Nc3ccc(C(F)(F)F)cc3)ccc2O[C@@H]1CN(C)S(C)(=O)=O | . | 0 | 6
O=C(O)C[C@@H]1CC[C@@H]2[C@H](COC[C@H](O)CN2S(=O)(=O)c2ccc(F)cc2)O1 | . | -1 | -4
Clc1ccc(-c2nc3ccc(Cl)cn3c2Cc2ccccc2)cc1 | 19 | 13* | -1
Cc1noc(C)c1NC(=O)Nc1ccc2c(c1)C(=O)N([C@@H](C)CO)C[C@@H](C)[C@H](CN(C)S(C)(=O)=O)OCCCC[C@@H](C)O2 | . | 0 | .
